Source: PubChem BioAssay (several laboratories)
The full list was thinned out, with hits kept by preference.
EphB4 ephrin blk – EphB4-ephrin-B2 interaction antagonists, primary screen, biochemical, TNYL-RAW peptide probe, fluorescence polarization. Ephrin type-B receptor 4 (Homo sapiens), P54760. EphB4 LBD / TNYL-RAW-Alexa532 peptide. inhibition, % at 7 µM. 0.15% of 97,000 active;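 active means inhibition above the screen-wide mean inhibition plus 3 SD, cut at about 15% in these data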;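 further: 0% = DMSO wells and 100% = excess unlabeled TNYL-RAW peptide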
Target sequence (P54760 whole entry, looked up, the tested form may be a part): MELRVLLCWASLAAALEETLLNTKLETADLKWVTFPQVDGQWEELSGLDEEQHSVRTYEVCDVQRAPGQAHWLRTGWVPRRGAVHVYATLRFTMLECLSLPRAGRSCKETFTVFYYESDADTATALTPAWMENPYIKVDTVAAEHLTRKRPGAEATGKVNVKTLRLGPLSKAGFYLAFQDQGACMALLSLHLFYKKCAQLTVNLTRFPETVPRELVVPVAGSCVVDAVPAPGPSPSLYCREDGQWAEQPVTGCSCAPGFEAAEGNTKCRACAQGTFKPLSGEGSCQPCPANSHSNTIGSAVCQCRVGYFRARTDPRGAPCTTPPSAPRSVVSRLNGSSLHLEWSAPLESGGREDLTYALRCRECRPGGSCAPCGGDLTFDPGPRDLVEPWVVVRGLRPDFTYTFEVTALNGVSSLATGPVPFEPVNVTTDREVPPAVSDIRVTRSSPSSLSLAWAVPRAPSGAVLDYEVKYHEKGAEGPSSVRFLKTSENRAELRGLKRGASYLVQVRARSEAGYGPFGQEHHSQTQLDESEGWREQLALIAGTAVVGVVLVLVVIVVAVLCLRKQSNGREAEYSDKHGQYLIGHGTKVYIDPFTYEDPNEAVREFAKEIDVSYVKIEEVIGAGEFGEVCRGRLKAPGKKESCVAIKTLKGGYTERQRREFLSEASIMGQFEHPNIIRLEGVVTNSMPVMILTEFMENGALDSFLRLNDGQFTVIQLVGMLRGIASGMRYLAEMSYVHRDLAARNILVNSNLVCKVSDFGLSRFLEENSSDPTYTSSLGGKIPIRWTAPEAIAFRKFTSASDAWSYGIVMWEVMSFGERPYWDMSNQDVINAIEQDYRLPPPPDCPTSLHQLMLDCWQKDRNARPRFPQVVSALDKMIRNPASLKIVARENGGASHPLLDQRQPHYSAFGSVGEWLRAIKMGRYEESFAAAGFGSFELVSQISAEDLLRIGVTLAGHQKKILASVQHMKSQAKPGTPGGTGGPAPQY
D1 mod – D1 CRE-luciferase signal change, two-sided – cell-based, HEK293 D1, dopamine EC30, D1 allosteric modulator project, primary screen; D(1A) dopamine receptor (Homo sapiens), P21728; dopamine EC30 potentiation; actives deviate in either direction; B-score at 10 µM; 5.9% of 58,000 active; AID 641, 2007;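 active means luminescence count or its row- and column-corrected plate score outside the 99.7% band of the plate's sample wells, on either side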
DAT uptake mod – changed hDAT dopamine uptake under cocaine IC80, either direction, primary screen, cocaine antagonist project, cell-based, LLC-PK1 hDAT, [14C]-dopamine uptake, MLSMR; AID 449768, 2010; 1.3% of 110,000 active; B-score at 10 µM; LLC-PK1 hDAT cells, [14C]-dopamine uptake with cocaine IC80; actives deviate in either direction; Sodium-dependent dopamine transporter (Homo sapiens), Q01959;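 active means Z score or B-score, a plate-position-corrected score, falls beyond the plate's 99.7% confidence bounds, in either direction; inactive means both scores lie inside the 99.7% bounds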;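 further: scored against the spread of the other compound wells on the same plate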
Active calls of the source: *; nt = no result given.

SMILES	EphB4 ephrin blk	D1 mod	DAT uptake mod
c1coc(-c2nc3c4c5c(sc4ncn3n2)CCCC5)c1	1	0.099	-0.84
Cc1nc(NCCCn2ccnc2)c2ccccc2n1	nt	nt	-0.64
Nc1nc2ccccc2nc1N	nt	-0.34	-8*
O=C(CSc1nnc2c(n1)[nH]c1ccccc12)Nc1ccc2c(c1)OCO2	2	nt	-1.1
COc1ccc(Nc2ncccc2C(=O)NCc2ccccc2)cc1	3	nt	0.92
CCOc1cc(CNC(C)(C)CO)cc(Br)c1OCc1ccc(Cl)cc1Cl	5	nt	2.5*
Cc1cc(=O)[nH]c2ccccc12	12	-0.034	0.13
O=C(Nc1nc2ccccc2n1CCOc1ccc(Cl)cc1)c1ccco1	4	-0.098	-0.7
CC1(C)NC(=O)N(CCOCCOc2c(Cl)cc(Cl)cc2Cl)C1=O	-2	nt	-0.84
COC(=O)c1ccccc1NC(=O)C1CCN(C(=O)c2ccc(OC)cc2)CC1	10	nt	-0.01
O=C(N[C@H](CO)Cc1ccccc1)c1ccco1	nt	nt	-0.71
O=C(Cc1cccs1)N1CCCC(c2nc3c(nnn3Cc3cccc(Cl)c3)c(=O)[nH]2)C1 (centres undefined)	-5	0.7	2.3*
CCCCCn1c(N2CCN(Cc3ccccc3)CC2)nc2c1c(=O)[nH]c(=O)n2C	7	1.5	3*
O=C(CNS(=O)(=O)c1ccc(Br)cc1)N1CCOCC1	3	nt	0.28
CC(C)C(=O)N1CCC(CN=Cc2c(O)n(C3CCCCC3)c(=O)n(C3CCCCC3)c2=O)CC1	1	0.093	3.2*
COc1ccc(-c2nnc(CSc3nc4ccccc4c(=O)n3CC3CCCO3)o2)cc1OC (centres undefined)	nt	11*	nt
CC(C)(C)OC(=O)CNC(=O)c1nc[nH]c1C(=O)NCC(=O)OC(C)(C)C	nt	nt	0.047
CC(=O)N1CCc2cc(S(=O)(=O)NCCC(=O)N3CCc4ccccc4C3)ccc21	-3	0.31	1.2
CCOC(=O)N1CCC(N2Cc3cccc(C(=O)Nc4ccc(F)cc4)c3C2=O)CC1	-3	nt	0.033
CCCC(C(=O)NC1CCCC1)N(C(=O)Cn1nnc(-c2ccc(C)o2)n1)C1CCCC1 (centres undefined)	-10	-0.35	0.69
COc1cccc(COc2ccccc2C2Nc3ccc(Br)cc3C(=O)N2NC(=O)c2ccncc2)c1 (centres undefined)	-2	nt	nt
CC(C)COc1ccc(C(=O)NCc2ccco2)cc1	-2	0.065	-7.8*
COCCNC(=O)c1ccccc1NC(=O)COc1ccccc1	9	2.3	-0.41
Nc1cc(N)nc(SCC(=O)N2CCCCC2)n1	5	-0.068	0.027
O=C(Nc1nc2cc3c(cc2s1)OCO3)C1=COCCO1	nt	-8.3*	-1.1
SMILES	EphB4 ephrin blk	D1 mod	DAT uptake mod
CCCOC(=O)c1ccc(NC(=O)c2cn(CC)c3nc(C)ccc3c2=O)cc1	-1	nt	nt
Cc1cc(NC(=O)CSc2nc3c([nH]c4ccccc43)c(=O)n2-c2cccc(C(F)(F)F)c2)no1	-3	0.084	1.3
Cc1ccc(S(=O)(=O)NC(=O)c2ccc(-c3ccc(-c4ccccc4)cc3)o2)c(C)c1	nt	nt	-2.2*
CCCCSCc1ccc(C(=O)O)o1	1	nt	-0.26
COc1ccc(NC(=O)CN2CCN(CC(=O)Nc3ccc4c(c3)OCO4)CC2)cc1	nt	0.78	0.61
O=C(NCC(c1cccnc1)N1CCN(c2ccc(F)cc2)CC1)c1ccc(F)cc1 (centres undefined)	3	-1.9	3.2*
O=C(c1ccco1)N1CCN(C(=O)c2cccc3c2C(=O)N(C2CCCCC2)C3)CC1	nt	-3.4*	nt
Cc1ccc(-c2nc(SCC(=O)NCC3CCCO3)c(-c3ccccc3)[nH]2)cc1 (centres undefined)	nt	nt	1
CCn1c(NCc2ccccn2)nc2c1c(=O)n(C)c(=O)n2C	3	0.28	4*
N#CC(c1nc2ccccc2nc1N1CCCCC1)S(=O)(=O)c1ccc(Cl)cc1 (centres undefined)	nt	-2.5*	nt
NC(=O)CSc1nnc(-c2cccs2)n1-c1ccccc1	0	nt	-0.0082
CCOC(=O)N1CCN(C(=O)c2oc3ccc(S(=O)(=O)N4CCCCCC4)cc3c2C)CC1	-2	-0.74	-8.1*
CC(C)(C)NC(=O)[C@@H]1CN(Cc2cccnc2)CCN1C[C@@H](O)C[C@@H](Cc1ccccc1)C(=O)N[C@H]1c2ccccc2C[C@H]1O	nt	nt	0.012
Cn1c(=O)c(C(=O)Nc2cccnc2)c(O)c2ccccc21	3	0.056	nt
CCCn1c(SCC(=O)N2CCCC2)nc2c1c(=O)n(C)c(=O)n2C	5	nt	0.047
Cc1cccc(NC(=O)CN2NS(=O)(=O)c3ccccc3C2=O)c1	-6	nt	-0.21
CCCCC(=O)Nc1cc(NC(=O)CCCC)cc(C(=O)O)c1	7	-4.2*	-0.043
CCn1c(=O)c2cc(S(=O)(=O)NCc3ccccc3)ccc2n(CC)c1=O	4	-0.052	-0.9
CC1CCCN(c2nc3ccsc3c(=O)s2)C1 (centres undefined)	-4	3.8*	-0.63
Cc1ccccc1Cc1c(C)nc2nc(SCC(=O)NCc3ccco3)nn2c1C	1	nt	-7.9*
O=C(Nc1ccccc1Cl)NC1(C(=O)N2CCCCC2)CCCCC1	14	nt	-1.1
Oc1ccc(N2CCN(c3ncnc4sc5c(c34)CCC5)CC2)cc1	-5	-1.9	-1.5
O=C(Nc1cc2c3c(c1)C1CCCC1CN3CC1CCCC21)c1ccccc1 (centres undefined)	13	nt	1.2
CCOC(=O)c1c(NC(=O)c2ccccc2)sc2c(O)c(CN(CC)CC)ccc12	-5	nt	2.4*
CC1(C)c2[nH]c3ccccc3c2C[C@@H]2C(=O)N(Cc3ccccc3)C(=O)N21	nt	nt	0.49
SMILES	EphB4 ephrin blk	D1 mod	DAT uptake mod
COc1ccc(CN2CCN(S(=O)(=O)c3ccccc3)CC2)cc1Br	-9	nt	-0.97
CCN(CC)c1ncnc2scc(C3COc4ccccc4O3)c12 (centres undefined)	-4	nt	1.6
CC(=Nc1ccccc1)c1sc2ccccc2c1O	3	nt	2.3*
COC(=O)c1ccc2nc(C3CCCCC3)c3c(c2c1)CCC3	nt	nt	-0.12
Cc1ccc(NC(=O)CN(Cc2ccccc2)S(C)(=O)=O)cc1C	11	nt	-0.1
NC(=O)[C@@H]1CC2(CC(c3cccc(NC(=O)[C@H]4CCC(=O)N4)c3)=NO2)CN1C(=O)COc1ccc(Cl)cc1 (some centres undefined)	nt	nt	1.2
CC(C)Cn1c(N)c(C(=O)COC(=O)CC23CC4CC(CC(C4)C2)C3)c(=O)n(C)c1=O	1	nt	1.3
COC(=O)c1cn(-c2ccccc2)nc1-c1ccncc1	0	nt	1.8*
CCOC(=O)C(CC)Sc1nnc2c3cc(C)ccc3n(C)c2n1 (centres undefined)	7	nt	nt
